Reference: PubChem BioAssay (EPA / NIEHS)
Inconclusive results are not listed. Active and inactive are the calls of the source. How the source made its calls, unless noted: active means hit-call score of the fitted dose curve at least 0.9, where 1 is the maximum; inconclusive means response in the unintended direction; inactive means score below 0.9.

Experiments:
[1] = biological target: Estrogen receptor (Homo sapiens) (UniProt P03372); assay: ATG_ERa_TRANS: Attagene TRANS-FACTORIAL HepG2 Assay for human Estrogen Receptor alpha (ERa) (AID 2282970); conditions: HepG2 Attagene TRANS ERa GAL4 reporter, mRNA
Procedure, shortened: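 Reporter transcripts were measured 24 h after dosing by RT-PCR with fluorescent primer extension and capillary electrophoresis. The system is transiently transfected HepG2 expressing exogenous NR-Gal4 chimeras driving GAL4-UAS reporters; DMSO is the baseline.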

[2] = biological target: X-box-binding protein 1 (Homo sapiens) (UniProt P17861); assay: ATG_Xbp1_CIS: Attagene CIS-FACTORIAL HepG2 Assay for human X-box Binding Protein 1 (XBP1) (AID 2282972; active means hit-call score of the fitted dose curve at least 0.9, where 1 is the maximum; inactive means score below 0.9); conditions: HepG2 XBP1 cis-element reporter, Attagene multiplex; actives raise or lower the signal
Procedure, shortened: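 Multiplexed cis-reporter readout in transfected HepG2 liver cells. Exposure lasted 24 hours. Activity in either direction was fitted against DMSO as negative control and baseline.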

[3] = ATG_M_19_TRANS: Attagene TRANS-FACTORIAL HepG2 Assay for M19 Transcription Factor (Internal Marker) (AID 2282974); conditions: HepG2 Attagene TRANS-FACTORIAL M19 internal marker reporter
Procedure, shortened: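 Background-control readout: after 24 h chemical exposure of transfected HepG2 carrying GAL4-driven reporter units, RNA was reverse-transcribed, amplified, fluorescently labeled and sized by capillary electrophoresis; gain-of-signal fit against DMSO.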

[4] = biological target: Glucocorticoid receptor (Homo sapiens) (UniProt P04150); assay: ATG_GR_TRANS: Attagene TRANS-FACTORIAL HepG2 Assay for human Glucocorticoid Receptor (GR) (AID 2282978); conditions: HepG2 Attagene TRANS GR reporter, mRNA transcription;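 further: activators score as hits since higher reporter transcript over DMSO is fitted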
Procedure, shortened: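 Readout is reporter transcript from a chimeric GR-Gal4 acting on GAL4-UAS in transfected human HepG2 liver cells after 24 h exposure, quantified by RT-PCR and capillary electrophoresis. Activation fitted upward against DMSO.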

[5] = biological target: Nuclear receptor subfamily 1 group I member 3 (Homo sapiens) (UniProt Q14994); assay: ATG_CAR_TRANS: Attagene TRANS-FACTORIAL HepG2 Assay for human Constitutive Androstane Receptor (CAR) (AID 2282969); conditions: HepG2 Attagene TRANS-FACTORIAL CAR reporter;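 further: activators raise reporter mRNA above DMSO so AC50 marks induction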
Procedure, shortened: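 Signal is reporter mRNA induction relative to DMSO, measured 24 h after dosing by RT-PCR with fluorescent primer extension and capillary electrophoresis. Human HepG2 liver cells carried transiently transfected chimeric NR-Gal4/GAL4-UAS reporter constructs.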

[6] = ATG_GAL4_TRANS: Attagene TRANS-FACTORIAL HepG2 Assay for GAL4 (Internal Marker) (AID 2282976); conditions: HepG2 Attagene TRANS GAL4 internal marker reporter
Procedure, shortened: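 In transfected human HepG2 liver cells dosed 24 h, GAL4 reporter mRNA serves as a baseline marker. Detection by RT-PCR with fluorescent capillary electrophoresis, activity fitted upward relative to DMSO.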

[7] = biological target: Steroid hormone receptor ERR1 (Homo sapiens) (UniProt P11474); assay: ATG_ERRa_TRANS: Attagene TRANS-FACTORIAL HepG2 Assay for human Estrogen-Related Receptor alpha (ERRa) (AID 2282971); conditions: HepG2 Attagene TRANS reporter, ERRa transactivation
Procedure, shortened: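 Reporter transcripts from ERRa-Gal4 chimera activity measured in transiently transfected human HepG2 cells 24 hours after dosing, using RT-PCR with 6-FAM primer extension, HpaI digestion and capillary electrophoresis; DMSO is baseline.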

[8] = biological target: Estrogen-related receptor gamma (Homo sapiens) (UniProt P62508); assay: ATG_ERRg_TRANS: Attagene TRANS-FACTORIAL HepG2 Assay for human Estrogen-Related Receptor gamma (ERRg) (AID 2282977); conditions: HepG2 Attagene TRANS reporter, ERRg transactivation;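 further: hits increase reporter signal over DMSO so potencies reflect activators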
Procedure, shortened: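 Induction of reporter transcripts through a chimeric NR-Gal4 protein is quantified in transfected human HepG2 liver cells after 24 h chemical exposure, using RT-PCR with capillary electrophoresis detection and DMSO as baseline.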

Measured: outcome

Sequence of X-box-binding protein 1 (Homo sapiens) (P17861 whole entry, looked up): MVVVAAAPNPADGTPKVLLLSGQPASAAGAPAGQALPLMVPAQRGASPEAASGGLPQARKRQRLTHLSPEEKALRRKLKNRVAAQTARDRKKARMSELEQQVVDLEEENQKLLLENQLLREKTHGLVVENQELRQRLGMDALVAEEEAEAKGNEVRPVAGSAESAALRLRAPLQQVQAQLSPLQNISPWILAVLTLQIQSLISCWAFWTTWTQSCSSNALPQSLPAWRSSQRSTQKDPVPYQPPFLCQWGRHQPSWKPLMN
Sequence of Glucocorticoid receptor (Homo sapiens) (P04150 whole entry, looked up, the tested form may be a part): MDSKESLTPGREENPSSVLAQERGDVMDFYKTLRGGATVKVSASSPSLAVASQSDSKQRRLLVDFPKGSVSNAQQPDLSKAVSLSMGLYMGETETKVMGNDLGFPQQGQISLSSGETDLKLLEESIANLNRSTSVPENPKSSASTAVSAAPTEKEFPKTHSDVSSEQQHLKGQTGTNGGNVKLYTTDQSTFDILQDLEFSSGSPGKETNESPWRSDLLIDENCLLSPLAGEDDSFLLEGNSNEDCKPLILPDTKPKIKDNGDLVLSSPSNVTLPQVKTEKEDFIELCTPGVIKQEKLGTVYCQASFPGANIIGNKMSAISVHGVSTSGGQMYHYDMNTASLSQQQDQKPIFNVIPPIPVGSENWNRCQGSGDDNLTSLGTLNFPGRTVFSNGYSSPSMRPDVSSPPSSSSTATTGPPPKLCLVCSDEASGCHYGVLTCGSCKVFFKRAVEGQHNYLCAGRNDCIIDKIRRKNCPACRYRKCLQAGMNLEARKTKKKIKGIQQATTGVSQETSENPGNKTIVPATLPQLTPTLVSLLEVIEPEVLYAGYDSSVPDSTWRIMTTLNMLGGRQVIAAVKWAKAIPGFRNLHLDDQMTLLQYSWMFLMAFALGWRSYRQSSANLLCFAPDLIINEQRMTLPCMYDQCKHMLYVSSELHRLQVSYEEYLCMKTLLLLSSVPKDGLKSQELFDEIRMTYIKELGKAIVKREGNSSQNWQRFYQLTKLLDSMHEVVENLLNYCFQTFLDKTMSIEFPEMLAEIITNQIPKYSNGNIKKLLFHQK
Sequence of Estrogen receptor (Homo sapiens) (P03372 whole entry, looked up, the tested form may be a part): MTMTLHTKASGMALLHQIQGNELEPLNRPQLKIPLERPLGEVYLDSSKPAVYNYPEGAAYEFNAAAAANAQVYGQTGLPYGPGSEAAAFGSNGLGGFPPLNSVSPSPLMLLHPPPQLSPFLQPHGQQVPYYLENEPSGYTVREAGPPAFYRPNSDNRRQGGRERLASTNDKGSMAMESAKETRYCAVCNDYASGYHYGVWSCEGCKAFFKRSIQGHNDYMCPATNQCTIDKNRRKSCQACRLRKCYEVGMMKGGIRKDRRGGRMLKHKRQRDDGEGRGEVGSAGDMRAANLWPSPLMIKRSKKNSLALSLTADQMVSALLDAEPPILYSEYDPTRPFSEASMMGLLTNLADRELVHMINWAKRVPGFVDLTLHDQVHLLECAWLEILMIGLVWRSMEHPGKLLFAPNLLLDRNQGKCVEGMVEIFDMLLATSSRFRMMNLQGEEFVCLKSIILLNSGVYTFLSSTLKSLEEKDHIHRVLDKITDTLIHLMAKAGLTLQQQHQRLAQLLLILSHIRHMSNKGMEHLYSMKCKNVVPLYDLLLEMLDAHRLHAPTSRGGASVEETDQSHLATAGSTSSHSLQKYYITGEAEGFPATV
Sequence of Nuclear receptor subfamily 1 group I member 3 (Homo sapiens) (Q14994 whole entry, looked up, the tested form may be a part): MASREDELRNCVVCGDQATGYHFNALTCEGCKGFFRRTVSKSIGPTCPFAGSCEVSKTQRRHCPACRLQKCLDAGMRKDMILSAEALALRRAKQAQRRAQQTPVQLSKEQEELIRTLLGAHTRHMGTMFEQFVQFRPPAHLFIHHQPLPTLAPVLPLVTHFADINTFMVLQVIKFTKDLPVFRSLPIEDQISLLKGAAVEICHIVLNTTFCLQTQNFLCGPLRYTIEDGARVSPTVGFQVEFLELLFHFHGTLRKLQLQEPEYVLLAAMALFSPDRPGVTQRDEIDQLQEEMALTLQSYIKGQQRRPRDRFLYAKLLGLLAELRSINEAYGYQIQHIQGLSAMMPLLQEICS
Sequence of Estrogen-related receptor gamma (Homo sapiens) (P62508 whole entry, looked up, the tested form may be a part): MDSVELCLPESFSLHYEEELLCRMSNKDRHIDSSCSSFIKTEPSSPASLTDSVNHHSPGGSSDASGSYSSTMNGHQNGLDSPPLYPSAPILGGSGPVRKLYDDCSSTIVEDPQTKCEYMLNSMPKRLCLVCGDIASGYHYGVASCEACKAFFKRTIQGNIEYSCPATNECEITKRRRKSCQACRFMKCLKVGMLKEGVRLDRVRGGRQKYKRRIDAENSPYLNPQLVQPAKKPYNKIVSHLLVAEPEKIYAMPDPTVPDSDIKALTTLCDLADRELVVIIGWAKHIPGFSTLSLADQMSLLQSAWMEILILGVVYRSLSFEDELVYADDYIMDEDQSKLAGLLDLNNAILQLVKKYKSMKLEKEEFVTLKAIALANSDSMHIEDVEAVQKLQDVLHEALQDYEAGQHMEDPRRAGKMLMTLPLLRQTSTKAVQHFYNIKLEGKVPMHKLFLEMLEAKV
Sequence of Steroid hormone receptor ERR1 (Homo sapiens) (P11474 whole entry, looked up, the tested form may be a part): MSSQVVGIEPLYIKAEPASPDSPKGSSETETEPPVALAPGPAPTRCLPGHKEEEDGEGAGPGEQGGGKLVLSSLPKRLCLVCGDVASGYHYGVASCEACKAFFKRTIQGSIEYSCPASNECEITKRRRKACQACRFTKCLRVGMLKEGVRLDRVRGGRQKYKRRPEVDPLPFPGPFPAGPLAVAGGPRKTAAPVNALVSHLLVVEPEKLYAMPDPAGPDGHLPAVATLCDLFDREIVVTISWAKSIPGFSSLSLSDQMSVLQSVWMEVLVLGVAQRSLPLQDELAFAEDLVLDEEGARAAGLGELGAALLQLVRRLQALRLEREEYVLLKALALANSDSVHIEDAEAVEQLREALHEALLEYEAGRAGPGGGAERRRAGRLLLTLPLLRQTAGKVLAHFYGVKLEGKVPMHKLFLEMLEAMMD

Fc1cccc(Cl)c1CCl
inactive: [1] | [2] | [3] | [4]

CC(C)O.CC(C)O.OCCN(CCO)CCO.OCCN(CCO)CCO.[Ti]
inactive: [5] | [2] | [6]

CCCCOC(C)=O
inactive: [1] | [2] | [3] | [6]

CC(=O)CN(CC(C)=O)N=O
inactive: [1] | [7] | [2] | [6] | [4]

CCCCCCCCCCCCOS(=O)(=O)O
inactive: [2] | [3] | [6] | [4]

O=c1nc(O)n(Cl)c(=O)n1Cl
inactive: [7] | [2] | [3] | [6] | [8]

COC(=O)Nc1cccc(OC(=O)Nc2cccc(C)c2)c1
inactive: [2] | [3] | [8]

OCCN(CCO)CCO
inactive: [2] | [6]

CCCCC(CC)C(=O)Cl (stereo not given)
inactive: [1] | [2] | [3]

Nc1ncn[nH]1
inactive: [5] | [2]
